According to PubChem BioAssay (Tox21):
A number with no mark means an inactive call. Inconclusive results are not listed. Where a call stands in place of a potency, no number is given. Active and inactive are the calls of the source. Unless noted, calls come from the whole dose curve; as a rule, active = well fitted curve in the direction sought with a large enough effect in the repeat runs; inconclusive = weak or mixed curves; inactive = no such curve, though single readings can be large; an effect the other way counts as inactive or inconclusive.

How the values were obtained:
[1] = qHTS assay to identify small molecule antagonists of the estrogen related receptor (ERR) signaling pathway from Tox21 library - cell viability counter screen (AID 1224834); note: nearly all actives have a fitted effect of over 30% in size; note: potency is the fitted concentration of half-maximal effect
Outline: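 ERR cells, 2,000/well; 6 h settle at 37 C/5% CO2; pin-tool compound transfer in DMSO; 17.5 h at 37 C; CellTiter-Fluor, 30 min; fluorescence intensity.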

[2] = molecular target: Luciferin 4-monooxygenase (Photinus pyralis) (UniProt P08659); experiment: qHTS assay to identify small molecule inhibitors of firefly luciferase (AID 1224835); note: nearly all actives have a fitted effect of over 25% in size; note: potency is the fitted concentration of half-maximal effect
Chain of Luciferin 4-monooxygenase (Photinus pyralis) (P08659 whole entry, looked up): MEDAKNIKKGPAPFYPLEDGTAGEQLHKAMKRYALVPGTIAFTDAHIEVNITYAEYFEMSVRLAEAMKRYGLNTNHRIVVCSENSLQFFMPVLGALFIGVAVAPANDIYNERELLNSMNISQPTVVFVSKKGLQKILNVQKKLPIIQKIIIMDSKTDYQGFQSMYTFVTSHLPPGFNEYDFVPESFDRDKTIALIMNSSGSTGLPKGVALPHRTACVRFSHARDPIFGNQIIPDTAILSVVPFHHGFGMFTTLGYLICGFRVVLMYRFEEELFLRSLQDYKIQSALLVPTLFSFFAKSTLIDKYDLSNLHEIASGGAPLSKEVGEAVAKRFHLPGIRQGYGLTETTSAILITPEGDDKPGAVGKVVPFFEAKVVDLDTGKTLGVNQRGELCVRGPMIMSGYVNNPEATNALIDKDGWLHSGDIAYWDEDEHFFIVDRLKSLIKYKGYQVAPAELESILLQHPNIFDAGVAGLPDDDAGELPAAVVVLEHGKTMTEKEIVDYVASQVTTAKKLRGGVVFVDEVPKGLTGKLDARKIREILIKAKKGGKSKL
Outline: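 Inhibition of purified Photinus luciferase is measured by luminescence. Substrate levels (D-luciferin, ATP) sit at their KM values. Each compound is tested in a concentration series.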

[3] = qHTS assay to identify small molecule agonists of the constitutive androstane receptor (CAR) signaling pathway - cell viability counter screen (AID 1224836); note: nearly all actives have a fitted effect of over 45% in size; note: potency is the fitted concentration of half-maximal effect
Outline: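 HepG2 cells stably carrying hCAR and a CYP2B6-2.2kb reporter were plated 4 h, then given compounds at 15 concentrations plus PK11195 (final 0.75 uM). After 23 h at 37 C, viability was read by CellTiter-Fluor fluorescence.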

[4] = qHTS assay to identify small molecule antagonists of the constitutive androstane receptor (CAR) signaling pathway - cell viability counter screen (AID 1224837); note: nearly all actives have a fitted effect of over 45% in size; note: potency is the fitted concentration of half-maximal effect
Outline: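 Viability was measured with CellTiter-Fluor in a HepG2 line carrying stably transfected hCAR and a CYP2B6-2.2kb construct. Cells were exposed for 23 hr at 37 C to 15 compound concentrations with 50 nM CITCO as agonist.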

[5] = molecular target: Nuclear receptor subfamily 1 group I member 3 (Homo sapiens) (UniProt Q14994); experiment: qHTS assay to identify small molecule agonists of the constitutive androstane receptor (CAR) signaling pathway (AID 1224839); note: nearly all actives have a fitted effect of over 15% in size; note: potency is the fitted concentration of half-maximal effect;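 for activation: HepG2 cells stably carrying human CAR and a CYP2B6 luciferase reporter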
Chain of Nuclear receptor subfamily 1 group I member 3 (Homo sapiens) (Q14994 whole entry, looked up): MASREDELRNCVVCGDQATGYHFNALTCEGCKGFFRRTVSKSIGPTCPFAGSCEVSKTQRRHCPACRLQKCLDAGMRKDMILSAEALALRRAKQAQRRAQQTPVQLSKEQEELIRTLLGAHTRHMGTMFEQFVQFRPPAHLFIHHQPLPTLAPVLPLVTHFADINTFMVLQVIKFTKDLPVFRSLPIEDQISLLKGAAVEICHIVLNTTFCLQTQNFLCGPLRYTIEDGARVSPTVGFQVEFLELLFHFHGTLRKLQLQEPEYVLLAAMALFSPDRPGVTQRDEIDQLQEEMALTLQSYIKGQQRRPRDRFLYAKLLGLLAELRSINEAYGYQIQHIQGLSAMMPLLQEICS
Outline: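 HepG2 cells stably expressing hCAR and a CYP2B6-2.2kb luciferase reporter were treated with compounds at 15 concentrations plus 0.75 uM PK11195 (final) for 24 h at 37 C; luminescence was read after ONE-Glo addition.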

[6] = qHTS assay to identify small molecule antagonists of the estrogen related receptor signaling pathway with the pleiotropic PPARgamma coactivator (PGC) from Tox21 10K library (AID 1224841; call rule not given here; note: actives are mostly falling curves and most rising ones were filed inactive; nearly all actives have a fitted effect of over 50% in size; note: potency is the fitted concentration of half-maximal effect)
Outline: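 Steps: plate 2,000 PGC/ERR cells per well; incubate 6 h at 37 C with 5% CO2; transfer compounds from DMSO stocks by pin tool; incubate 18 h at 37 C; add One-Glo; measure luminescence 30 min later.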

[7] = qHTS assay to identify small molecule agonists of the estrogen related receptor signaling pathway with the pleiotropic PPARgamma coactivator (PGC) from Tox21 10K library (AID 1224842); note: nearly all actives have a fitted effect of over 15% in size
Outline: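 Luminescence from One-Glo (30 min, room temperature) measured after PGC/ERR cells had 18 h at 37 C with pinned compound (23 nL in DMSO). Cells had been seeded at 2,000 per well and pre-incubated 6 h.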

[8] = molecular target: Thyrotropin receptor (Homo sapiens) (UniProt P16473); experiment: qHTS assay to identify small molecule agonists of the thyroid stimulating hormone receptor (TSHR) signaling pathway (AID 1224843; calls by dose curve; note: nearly all actives have a fitted effect of over 45% in size)
Chain of Thyrotropin receptor (Homo sapiens) (P16473 whole entry, looked up): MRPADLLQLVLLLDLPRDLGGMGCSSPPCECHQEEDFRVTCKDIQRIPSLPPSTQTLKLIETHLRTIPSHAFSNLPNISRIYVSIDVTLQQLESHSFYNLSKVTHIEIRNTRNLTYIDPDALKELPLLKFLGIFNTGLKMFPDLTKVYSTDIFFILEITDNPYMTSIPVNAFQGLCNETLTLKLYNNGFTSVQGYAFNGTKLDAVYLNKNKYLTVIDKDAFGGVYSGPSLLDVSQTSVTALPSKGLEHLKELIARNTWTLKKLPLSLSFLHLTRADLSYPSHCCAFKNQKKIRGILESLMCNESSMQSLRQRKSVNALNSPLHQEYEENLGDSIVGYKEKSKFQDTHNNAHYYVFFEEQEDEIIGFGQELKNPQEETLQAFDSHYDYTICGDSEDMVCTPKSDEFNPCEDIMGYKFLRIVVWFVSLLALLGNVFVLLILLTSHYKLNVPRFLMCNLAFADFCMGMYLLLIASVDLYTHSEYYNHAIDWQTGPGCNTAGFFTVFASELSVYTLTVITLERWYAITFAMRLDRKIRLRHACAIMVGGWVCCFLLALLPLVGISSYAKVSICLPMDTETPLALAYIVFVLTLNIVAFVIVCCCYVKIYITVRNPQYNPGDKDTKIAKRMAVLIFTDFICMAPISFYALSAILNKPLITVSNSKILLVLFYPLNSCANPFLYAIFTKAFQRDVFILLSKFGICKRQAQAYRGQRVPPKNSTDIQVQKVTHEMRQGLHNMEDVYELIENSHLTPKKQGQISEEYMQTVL
Outline: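 A cell-based cAMP HTRF format was run in TSHR-transfected HEK293 cells, 800 per well. Treatment: 30 min, room temperature. Detection: 1 h with labelled cAMP and anti-cAMP cryptate. Concentration-response over 15 points, three replicates.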

[9] = qHTS assay to identify small molecule agonists of H2AX (AID 1224845; active = well fitted activation curve with a large enough effect in the signal ratio in the repeat runs, not every such curve was filed as active; the % refers to the signal ratio)
Outline: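 Phospho-H2AX Ser139 measured by HTRF (ex 320 nm; em 665 and 620 nm) after 24 hr antibody incubation. Compounds, 15 concentrations, 0.76% DMSO, were applied to CHO-K1 cells for 3hr at 37C before lysis.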

[10] = qHTS assay to identify small molecule antagonists of the estrogen related receptor (ERR) signaling pathway from Tox21 library (AID 1224848); note: nearly all actives have a fitted effect of over 50% in size; note: potency is the fitted concentration of half-maximal effect
Outline: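 ERR cell line, 2,000 cells/well. 6 h settle, then compound (DMSO) added; 18 h at 37 C; ONE-Glo luminescence after 30 min RT.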

[11] = qHTS assay to identify small molecule agonists of the estrogen related receptor (ERR) signaling pathway from Tox21 library (AID 1224849; calls by dose curve; note: nearly all actives have a fitted effect of over 15% in size); details: ERR reporter cell line, ONE-Glo luciferase, 18 h; at 92.4 µM (top of the series) unless noted
Outline: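 Cells carrying the ERR reporter were plated and allowed to settle for 6 h, exposed to library compounds for 18 h at 37 C, then lysed with ONE-Glo and luminescence measured.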

[12] = qHTS RealTime-Glo MT Cell Viability Assay in HepG2 cells - 24 hour (AID 1224867); note: nearly all actives have a fitted effect of over 50% in size; note: potency is the fitted concentration of half-maximal effect
Outline: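 HepG2 cells (600/well) were dispensed with RealTime-Glo reagents, incubated 5 h at 37 °C, then treated with compounds in DMSO for up to 40 h. Nonlytic NanoLuc luminescence reflecting viable cells was read at each stated time point.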

[13] = A CellTox Green Cytotoxicity Assay to monitor cytotoxicity in HEK293 cells - 0 hour (AID 1224869); note: nearly all actives have a fitted effect of over 50% in size
Outline: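 Cells (HEK293, 600/well) and dye reagent are dispensed together. After 5 h at 37 C, 23 nL compound is pinned in. Plates stay at 37 C for 40 h with fluorescence read at 0h, 8h, 16h, 24h, 32h and 40h.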

[14] = qHTS RealTime-Glo MT Cell Viability Assay in HepG2 cells - 40 hour (AID 1224870); note: nearly all actives have a fitted effect of over 50% in size; note: potency is the fitted concentration of half-maximal effect
Outline: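 Real-time viability: cells seeded at 600 per well together with NanoLuc and cell-permeant prosubstrate, compounds added after 5 h incubation. Luminescence tracked at 0, 8, 16, 24, 32 and 40 h of exposure.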

[15] = qHTS assay to identify small molecule agonists of the hypoxia (HIF-1) signaling pathway - cell viability counter screen (AID 1224844; calls by dose curve; note: nearly all actives have a fitted effect of over 50% in size; note: potency is the fitted concentration of half-maximal effect)
Outline: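 Cytotoxicity was measured in parallel with the HRE-driven beta-lactamase readout: after 17 hrs of compound exposure at 37C, HRE-bla ME-180 cells received CellTiter-Glo and luminescence was recorded 30 min later.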

[16] = qHTS assay to identify small molecule agonists of the hypoxia (HIF-1) signaling pathway (AID 1224846; active = well fitted activation curve with a large enough effect in the signal ratio in the repeat runs, not every such curve was filed as active; the % refers to the signal ratio)
Outline: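 Compounds from the Tox21 10K library, dissolved in DMSO, are tested for induction of a hypoxia response element–controlled beta-lactamase reporter in ME-180 cells. Exposure lasts 17 hrs at 37C after a 5 hr settling period, followed by CCF4-AM FRET substrate.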

[17] = qHTS RealTime-Glo MT Cell Viability Assay in HEK293 cells - 32 hour (AID 1224868)
Outline: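 HEK293 cells seeded with NanoLuc/prosubstrate reagent, rested 5 h at 37 C, then dosed and kept at 37 C up to 40 h. Nonlytic real-time luminescence from viable cells read at 0, 8, 16, 24, 32 and 40 h.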

[18] = qHTS assay to identify small molecule antagonists of the estrogen related receptor signaling pathway with the pleiotropic PPARgamma coactivator (PGC) from Tox21 10K library - cell viability counter screen (AID 1224840; active = well fitted cell-killing curve with a large enough effect in the repeat runs, not every such curve was filed as active; note: nearly all actives have a fitted effect of over 40% in size)
Outline: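 Multiplexed viability counter screen in the PGC/ERR cell line: cells treated with DMSO-dissolved compounds for 17.5 hours at 37 C, then viability measured as CellTiter-Fluor fluorescence.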

[19] = qHTS assay to identify small molecule agonists of H2AX - cell viability counter screen (AID 1224847; calls by dose curve; note: top concentration of the series differs between compounds; nearly all actives have a fitted effect of over 30% in size)
Outline: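 Wild-type CHO-K1 cells (10% FBS medium) were plated overnight at 37C, exposed to compounds at 15 concentrations for 3 hr at 37C (0.76% DMSO final), and viability was read as CellTiter-Glo luminescence after 30 min at room temperature.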

| SMILES | Potency [1] | Potency [2] | Potency [3] | Potency [4] | Potency [5] | Potency [6] | Potency [7] | Potency [8] | Potency [9] | Potency [10] | activity change, positive = activation [11] | Potency [12] | Potency [13] | Potency [14] | Potency [15] | outcome [16] | Potency [17] | Potency [18] | Potency [19] |
| --- | --- | --- | --- | --- | --- | --- | --- | --- | --- | --- | --- | --- | --- | --- | --- | --- | --- | --- | --- |
| NC(N)=NN=C(/C=C/c1ccc([N+](=O)[O-])o1)/C=C/c1ccc([N+](=O)[O-])o1 | 2.98 µM (active) | 27.5 µM (active) | 3.35 µM (active) | 2.37 µM (active) | inactive | 6.68 µM (active) | inactive | inactive | inactive | 2.66 µM (active) | -66.8% [at 42.5 µM] | 1.69 µM (active) | inactive | 1.51 µM (active) | – | – | – | – | – |
| CC1=CCC(C(C)C)C=C1 (centres undefined) | inactive | inactive | inactive | inactive | inactive | – | – | – | inactive | – | – | inactive | inactive | inactive | inactive | inactive | inactive | – | – |
| CN(c1nccc(=O)[nH]1)C1CCN(c2nc3ccccc3n2Cc2ccc(F)cc2)CC1 | inactive | inactive | inactive | inactive | inactive | – | – | inactive | – | – | – | inactive | inactive | inactive | inactive | – | – | inactive | inactive |
| CCCCCCCCCCCCCCCC(=O)OC/C=C(C)/C=C/C=C(C)/C=C/C1=C(C)CCCC1(C)C | inactive | inactive | inactive | inactive | inactive | – | – | inactive | inactive | – | – | inactive | inactive | inactive | inactive | inactive | inactive | inactive | inactive |
| Cc1ccc(C(N)=O)cc1N | inactive | inactive | inactive | inactive | – | inactive | inactive | inactive | inactive | inactive | -0.06% | inactive | inactive | inactive | inactive | inactive | inactive | inactive | inactive |
| O=C(O)COC(=O)Cc1ccccc1Nc1c(Cl)cccc1Cl | inactive | inactive | inactive | inactive | – | inactive | inactive | inactive | inactive | inactive | 1.12% [at 42.5 µM] | inactive | inactive | inactive | inactive | – | inactive | inactive | inactive |
| COCCO | inactive | inactive | inactive | inactive | inactive | – | – | – | – | – | – | inactive | inactive | inactive | – | – | inactive | inactive | inactive |
| CC(C)(C)c1ccc(OCC2CO2)cc1 (centres undefined) | inactive | 32.4 µM (active) | inactive | inactive | – | inactive | inactive | inactive | – | inactive | 3.37% | inactive | inactive | inactive | inactive | inactive | inactive | inactive | – |
| CC(=O)[C@@]1(O)CC[C@H]2[C@@H]3C[C@H](C)C4=CC(=O)CC[C@]4(C)[C@H]3CC[C@@]21C | inactive | inactive | inactive | inactive | 21.1 µM (active) | – | – | inactive | inactive | 23.7 µM (active) | -36.6% [at 42.5 µM] | inactive | inactive | inactive | inactive | inactive | – | inactive | – |
| CC(=O)SCc1ccco1 | inactive | inactive | inactive | inactive | inactive | – | – | inactive | inactive | – | – | inactive | inactive | inactive | inactive | – | inactive | inactive | inactive |
| NCCCOCCOCCOCCCN | inactive | inactive | inactive | inactive | inactive | – | – | inactive | inactive | – | – | inactive | inactive | inactive | 15.5 µM (active) | – | inactive | inactive | – |
| NC(=S)N/N=C/c1cccnc1 | inactive | inactive | inactive | inactive | inactive | inactive | inactive | – | – | inactive | 0.0845% [at 42.5 µM] | inactive | inactive | inactive | inactive | inactive | inactive | – | inactive |
| O=C(O)c1cn(C2CC2)c2cc(Cl)c(F)cc2c1=O | inactive | inactive | inactive | inactive | inactive | – | – | inactive | inactive | – | – | inactive | – | inactive | – | inactive | – | inactive | inactive |
| CCN1CCC[C@H]1CNC(=O)c1c(OC)ccc(Br)c1OC | inactive | inactive | inactive | inactive | – | – | – | inactive | inactive | – | – | inactive | inactive | inactive | inactive | inactive | inactive | inactive | inactive |
